{"source": "paper PMC4336329", "about": "(PLoS ONE, 2015)", "note": "Screen size: about 310,000 compounds; about 14,000 (4.5%) showed an effect of 50% or more. Effects have a minus sign here. What follows is part of a selection rich in strong results, with near analogues and random picks from the rest.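 Further: peak tail current of the secondary pulse compared with the same well before compound.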"}
{"biological_target": "human ether-à-go-go-related gene (hERG) potassium channel (human, UniProt Q12809)", "sequence (Q12809 whole entry, looked up)": "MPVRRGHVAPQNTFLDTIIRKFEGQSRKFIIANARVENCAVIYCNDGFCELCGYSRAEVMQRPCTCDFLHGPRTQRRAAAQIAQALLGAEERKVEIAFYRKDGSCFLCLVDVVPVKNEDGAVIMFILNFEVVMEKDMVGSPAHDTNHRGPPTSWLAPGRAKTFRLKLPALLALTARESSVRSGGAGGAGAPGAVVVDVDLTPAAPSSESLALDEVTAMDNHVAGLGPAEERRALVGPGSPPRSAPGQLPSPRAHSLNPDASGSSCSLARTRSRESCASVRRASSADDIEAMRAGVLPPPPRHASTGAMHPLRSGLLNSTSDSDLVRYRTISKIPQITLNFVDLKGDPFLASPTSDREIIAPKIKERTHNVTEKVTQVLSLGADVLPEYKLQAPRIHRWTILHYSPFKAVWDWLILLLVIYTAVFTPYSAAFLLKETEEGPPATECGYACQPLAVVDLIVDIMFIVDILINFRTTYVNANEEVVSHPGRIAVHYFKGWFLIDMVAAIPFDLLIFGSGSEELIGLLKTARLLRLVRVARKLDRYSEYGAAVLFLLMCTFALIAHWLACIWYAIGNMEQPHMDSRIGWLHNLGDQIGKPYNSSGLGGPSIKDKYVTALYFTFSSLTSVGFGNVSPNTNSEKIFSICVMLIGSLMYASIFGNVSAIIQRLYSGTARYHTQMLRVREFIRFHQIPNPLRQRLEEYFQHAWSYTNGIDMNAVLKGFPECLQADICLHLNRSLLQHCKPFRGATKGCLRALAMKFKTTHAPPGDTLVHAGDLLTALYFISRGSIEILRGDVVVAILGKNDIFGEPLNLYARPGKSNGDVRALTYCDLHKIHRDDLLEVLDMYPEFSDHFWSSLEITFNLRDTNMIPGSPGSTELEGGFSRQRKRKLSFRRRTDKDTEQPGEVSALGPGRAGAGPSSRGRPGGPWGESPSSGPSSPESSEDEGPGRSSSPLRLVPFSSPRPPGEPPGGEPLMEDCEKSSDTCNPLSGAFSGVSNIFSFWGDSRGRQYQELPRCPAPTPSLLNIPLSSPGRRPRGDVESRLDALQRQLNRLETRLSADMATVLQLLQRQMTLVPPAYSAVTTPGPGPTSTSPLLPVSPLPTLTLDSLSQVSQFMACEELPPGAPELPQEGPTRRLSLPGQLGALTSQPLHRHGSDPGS", "test": "primary screen, population patch clamp on CHO cells stably expressing hERG; higher = less effect of the substance", "units": {"hERG current change (%, negative = inhibition) at 10uM": "%"}}
{"molecule": "Cc1nnc2c(NC(C)C)nc3ccccc3n12", "hERG current change (%, negative = inhibition) at 10uM": -26.8}
{"molecule": "C/C=C(/C)C(=O)O[C@H]1[C@@H](O)c2c(ccc3ccc(=O)oc23)OC1(C)C", "hERG current change (%, negative = inhibition) at 10uM": 3.92}
{"molecule": "CCc1nc(N2CCN(C(=S)NCCCOC)CC2)c2c3c(sc2n1)CCCC3", "hERG current change (%, negative = inhibition) at 10uM": -9.32}
{"molecule": "CN(C)C(=S)NC(=NCc1ccc([N+](=O)[O-])cc1)c1ccccc1", "hERG current change (%, negative = inhibition) at 10uM": -90.7}
{"molecule": "O=C(Cn1c(NCCO)nc2ccccc21)NCC(F)(F)F", "hERG current change (%, negative = inhibition) at 10uM": 10.4}
{"molecule": "O=C(NCCCN1CCCC1)Nc1ccccc1[N+](=O)[O-]", "hERG current change (%, negative = inhibition) at 10uM": 18.1}
{"molecule": "CCOC(=O)N1CCN(C2CC(=O)N(c3ccc(C)cc3)C2=O)CC1", "note": "(stereo not shown)", "hERG current change (%, negative = inhibition) at 10uM": 1.62}
{"molecule": "COc1ccccc1N1CCN(C(=O)c2ccc(S(=O)(=O)N3CCCCC3)cc2)CC1", "hERG current change (%, negative = inhibition) at 10uM": -10.2}
{"molecule": "CC[C@H](C)/C=C(C)/C=C/C1=CC2=CC(=O)[C@]3(C)OC(=O)[C@@H](C(C)=O)[C@@H]3C2=CO1", "hERG current change (%, negative = inhibition) at 10uM": 4.65}
{"molecule": "Cc1cc(C)nc(/N=C(\\N)Nc2ccc(S(=O)(=O)Nc3nccc(C)n3)cc2)n1", "hERG current change (%, negative = inhibition) at 10uM": 19.8}
{"molecule": "Cc1ccn2c(C(=O)CSc3ccc(Cl)cc3)c(C)nc2c1", "hERG current change (%, negative = inhibition) at 10uM": 7.28}
{"molecule": "CC(Sc1nnc(C2CC2)n1C1CC1)C(=O)Nc1cccc(S(=O)(=O)N(C)C)c1", "note": "(stereo not shown)", "hERG current change (%, negative = inhibition) at 10uM": -19.5}
{"molecule": "O=c1cc(N2CCc3ccccc3C2)[nH]c(=O)n1-c1ccc(Cl)cc1", "hERG current change (%, negative = inhibition) at 10uM": 3.07}
{"molecule": "O=C(c1ccc(F)cc1)N1CCN(c2cnn(-c3ccccc3)c(=O)c2Cl)CC1", "hERG current change (%, negative = inhibition) at 10uM": -48.6}
{"molecule": "Cc1ccc2cccc(S(=O)(=O)N3CCN(c4cccc(Cl)c4)CC3)c2n1", "hERG current change (%, negative = inhibition) at 10uM": -2.91}
{"molecule": "COc1ccc(-c2cc(C(F)(F)F)n3ncc(C(=O)N(C)Cc4ccccc4)c3n2)cc1", "hERG current change (%, negative = inhibition) at 10uM": -17}
{"molecule": "CCOc1ccc(S(=O)(=O)N2CCCCC2)cc1NC(=O)CN1C(=O)NC(C)(c2ccccc2)C1=O", "note": "(stereo not shown)", "hERG current change (%, negative = inhibition) at 10uM": -35.5}
{"molecule": "C/C(=N\\NC(=O)CNc1ccc(F)cc1)c1cc2ccccc2o1", "hERG current change (%, negative = inhibition) at 10uM": -26.6}
{"molecule": "O=C(Nc1ccc(Cl)cc1)OC1CN2CCC1CC2", "note": "(stereo not shown)", "hERG current change (%, negative = inhibition) at 10uM": -40.6}
{"molecule": "O=C(CNC(=O)c1cccc(Br)c1)N/N=C/c1cccnc1", "hERG current change (%, negative = inhibition) at 10uM": -14}
{"molecule": "CC(C)=CCCC(C)CN1CCC(n2nccc2NC(=O)C2CCCC2)CC1", "note": "(stereo not shown)", "hERG current change (%, negative = inhibition) at 10uM": -70.8}
{"molecule": "C=CCNC(=O)C1CCCN(S(=O)(=O)c2ccc(-n3cnnn3)cc2)C1", "note": "(stereo not shown)", "hERG current change (%, negative = inhibition) at 10uM": -27.5}
{"molecule": "CC1CN(S(=O)(=O)c2ccc(C(=O)N(CCCN(C)C)c3nc4cc5c(cc4s3)OCCO5)cc2)CC(C)O1.Cl", "note": "(stereo not shown)", "hERG current change (%, negative = inhibition) at 10uM": -28.8}
{"molecule": "COc1ccc(CCNC(=S)N2CCC(Cc3ccccc3)CC2)cc1OC", "hERG current change (%, negative = inhibition) at 10uM": -41.1}
{"molecule": "O=C(NCCN1CCCCCC1)c1ccc(CS(=O)(=O)c2ccc(Br)cc2)o1", "hERG current change (%, negative = inhibition) at 10uM": -57.4}
{"molecule": "O=C(Nc1nnc(SCc2ccc(F)cc2)s1)C1Cc2ccccc2CN1C(=O)c1ccco1", "note": "(stereo not shown)", "hERG current change (%, negative = inhibition) at 10uM": -6.55}
{"molecule": "C=CCn1c(=O)c2ccccc2n2c(SCC(=O)Nc3sc(C)c(CC)c3C(=O)OCC)nnc12", "hERG current change (%, negative = inhibition) at 10uM": 6.96}
{"molecule": "CCN1CCN(C(c2cccs2)C(C)NC(=S)NC2CCCCC2)CC1", "note": "(stereo not shown)", "hERG current change (%, negative = inhibition) at 10uM": -60.8}
{"molecule": "COc1ccccc1N1C(=O)c2ccc(C(=O)Nc3ccc(F)cc3)cc2C1=O", "hERG current change (%, negative = inhibition) at 10uM": 1.07}
{"molecule": "COc1cc(CN2CCCC(CO)(Cc3ccccc3F)C2)ccc1O", "note": "(stereo not shown)", "hERG current change (%, negative = inhibition) at 10uM": -22.5}
{"molecule": "Cc1ccc(-c2nnc(N(C)C(=O)C3CCCO3)s2)cn1", "note": "(stereo not shown)", "hERG current change (%, negative = inhibition) at 10uM": 6.74}
{"molecule": "O=C(CN(Cc1ccco1)C(=O)CNS(=O)(=O)c1ccc(F)cc1)NCc1ccccc1", "hERG current change (%, negative = inhibition) at 10uM": -28.4}
{"molecule": "CN(CC(=O)Nc1cccc(F)c1)C(=O)CCNC(=O)c1ccco1", "hERG current change (%, negative = inhibition) at 10uM": 16.7}
{"molecule": "COc1ccccc1CCNC(=O)CCn1c(=O)c2cccn2c2ccc(F)cc21", "hERG current change (%, negative = inhibition) at 10uM": 5.9}
{"molecule": "O=C(Cn1cc(SCc2ccc(F)cc2)c2ccccc21)N1CCOCC1", "hERG current change (%, negative = inhibition) at 10uM": -29.9}
{"molecule": "CCOCCCn1c(=NC(=O)c2cccs2)c(C#N)cc2c(=O)n3cccc(C)c3nc21", "hERG current change (%, negative = inhibition) at 10uM": -74.1}
{"molecule": "COc1ccc(/C=N/n2cnc3c([nH]c4ccc(F)cc43)c2=O)cc1CN1CCCC1", "hERG current change (%, negative = inhibition) at 10uM": -68}
{"molecule": "CCOc1ccccc1CN1CCN(CCCn2cccn2)CC1CCO", "note": "(stereo not shown)", "hERG current change (%, negative = inhibition) at 10uM": -57.4}
{"molecule": "C/C(NC(=O)c1cccs1)=C1\\C(=O)C[C@@H]2[C@H]1C2(C)C", "hERG current change (%, negative = inhibition) at 10uM": -19.6}
{"molecule": "COc1cccc2[nH]c3c(N4CCN(Cc5ccc6c(c5)OCO6)CC4)ncnc3c12", "hERG current change (%, negative = inhibition) at 10uM": -17.3}
{"molecule": "Cc1nc(SCC(=O)Nc2ccc(CN3CCCC3)cc2)c2c(C)c(C)sc2n1", "hERG current change (%, negative = inhibition) at 10uM": -35.3}
{"molecule": "COCC(=O)N1CCCC(N(C)CCc2ccc(OC)c(OC)c2)C1", "note": "(stereo not shown)", "hERG current change (%, negative = inhibition) at 10uM": 8.28}
{"molecule": "CCCOc1ccc2oc(=O)c3c(c2c1)CCCN3C(=O)CN1CCN(c2ncccn2)CC1", "hERG current change (%, negative = inhibition) at 10uM": -70.1}
{"molecule": "CCOC(=O)C1=C(C)N(c2ccccc2)C(=O)/C1=C\\c1cccs1", "hERG current change (%, negative = inhibition) at 10uM": 18.1}
{"molecule": "COc1ccc(-n2cc(CN(C)C3CCOCC3)c(-c3cccc(F)c3)n2)cc1", "hERG current change (%, negative = inhibition) at 10uM": -29.1}
{"molecule": "COc1cc(NC(=O)NCC2CCN(Cc3ccc(C)cc3)CC2)cc(OC)c1OC", "hERG current change (%, negative = inhibition) at 10uM": -0.392}
{"molecule": "CCOC(=O)c1cc(CC)sc1/N=C/C1C(=O)CCCC1=O", "hERG current change (%, negative = inhibition) at 10uM": 10.9}
{"molecule": "CS(=O)(=O)Nc1ccc(C(=O)NCc2ccco2)cc1", "hERG current change (%, negative = inhibition) at 10uM": 0.221}
{"molecule": "CCN(CC)S(=O)(=O)c1ccc(Oc2cccc(C(C)=O)c2)nc1", "hERG current change (%, negative = inhibition) at 10uM": -65.5}
{"molecule": "O=C(CN(C1CCCCC1)S(=O)(=O)c1ccc(Cl)cc1)NCc1cccnc1", "hERG current change (%, negative = inhibition) at 10uM": -74.4}
{"molecule": "CC12CCC(=O)N1C(C(=O)N1CCN(S(=O)(=O)c3ccc(F)c(F)c3)CC1)CS2", "note": "(stereo not shown)", "hERG current change (%, negative = inhibition) at 10uM": -53.7}
{"molecule": "COc1cc2cnc(-c3ccccc3)c(-c3cc(OC)c(OC)c(OC)c3)c2cc1OC", "hERG current change (%, negative = inhibition) at 10uM": -0.323}
{"molecule": "COc1ccc(C2c3c(oc4ccc(Cl)cc4c3=O)C(=O)N2CCN2CCOCC2)cc1", "note": "(stereo not shown)", "hERG current change (%, negative = inhibition) at 10uM": -81.2}
{"molecule": "CCN(CC)S(=O)(=O)c1ccc(C(=O)NCCc2ccccn2)cc1", "hERG current change (%, negative = inhibition) at 10uM": 10.8}
{"molecule": "Cc1ccc(S(=O)(=O)/N=C(\\Sc2ccccc2)c2ccccc2)cc1", "hERG current change (%, negative = inhibition) at 10uM": 14.1}
